Sampled rows, rich in hits. Any-hit rate of the full collection: about 2.2%.
TLR9-MyD88 inh – inhibitors of TLR9-MyD88 association in cells, primary screen, cell-based, CHO, BLA complementation, fluorescence; Toll-like receptor 9 (Homo sapiens) + Myeloid differentiation primary response protein …; CCF4 FRET ratio; inhibition, % at 4.98 µM; 0.21% of 340,000 active; AID 504734, 2011;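 active = inhibition above the mean over all tested compounds plus 3 SD, cut at about 21% in these data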
TLR4-MyD88 BLA – inhibitors of TLR4-MyD88 association in cells, primary screen, cell-based, HeLa CL3-4, BLA complementation, FRET ratio | Toll-like receptor 4 (Homo sapiens) + Myeloid differentiation primary response protein … | 0.18% of 200,000 active | AID 861, 2007 | HeLa CL3-4 TLR4/MyD88 BLA complementation | inhibition, % at 8.4 µM; in the data active = inhibition above about 25%
NOD2-RIPK2 inh – NOD2-RIPK2 binding disruptors in cells, primary screen, fluorescence, CHO cells, BLA complementation; CCF4 ratio; AID 624267, 2012; inhibition, % at 4.98 µM; 0.38% of 360,000 active; Receptor-interacting serine/threonine-protein kinase 2 (Homo sapiens), O43353; in the data active = inhibition above about 21%
Target sequence (O43353 whole entry, looked up): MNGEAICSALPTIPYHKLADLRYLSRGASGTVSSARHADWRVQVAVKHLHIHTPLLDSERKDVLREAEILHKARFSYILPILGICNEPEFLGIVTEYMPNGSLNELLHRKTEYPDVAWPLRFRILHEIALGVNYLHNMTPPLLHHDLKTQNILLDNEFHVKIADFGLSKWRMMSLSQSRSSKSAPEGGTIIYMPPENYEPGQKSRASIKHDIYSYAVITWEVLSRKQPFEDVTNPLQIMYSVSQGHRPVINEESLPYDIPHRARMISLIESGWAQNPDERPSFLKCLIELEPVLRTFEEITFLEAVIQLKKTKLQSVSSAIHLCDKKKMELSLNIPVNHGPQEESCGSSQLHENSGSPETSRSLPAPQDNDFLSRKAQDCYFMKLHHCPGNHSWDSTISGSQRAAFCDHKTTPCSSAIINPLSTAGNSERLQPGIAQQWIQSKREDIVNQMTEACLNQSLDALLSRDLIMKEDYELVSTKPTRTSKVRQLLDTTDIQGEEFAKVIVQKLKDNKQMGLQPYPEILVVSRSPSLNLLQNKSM
ANO1 activ – TMEM16A chloride channel activators or potentiators, primary screen, cell-based, HTS | HEK293 TMEM16A/YFP-H148Q/I152L, iodide quench fluorescence; stronger effect = lower value | B-score at 10 µM | 0.3% of 340,000 active;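 active = fluorescence-ratio B-score plate-corrected deviation score at least 3 library SD below zero, with starting fluorescence score within 5 deviations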;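 note: channel opened by trigger with iodide after compound preincubation; score built on the fluorescence ratio of max minus min over baseline; more negative score means more quench and so TMEM16A activation or potentiation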
GRK2 aptamer HTS – compounds blocking aptamer binding on GRK2 – biochemical, human GRK2, bead flow cytometry, HTS, primary screen; Beta-adrenergic receptor kinase 1 (Homo sapiens), P25098; FAM-aptamer displacement from GRK2; inhibition of aptamer binding, % at 10 µM; 0.59% of 330,000 active; AID 488847, 2010;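 active = inhibition of aptamer binding above 40%, roughly 3 SD of noise, on plates passing a quality check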;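 note: median bead fluorescence of bound FAM aptamer so fluorescent compounds give negative values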
ANO1 block – TMEM16A chloride channel inhibitors, primary screen, cell-based, HTS | Anoctamin-1 (Mus musculus), Q8BHY3 | 1.2% of 310,000 active | AID 588511, 2011 | HEK293 TMEM16A/YFP iodide influx fluorescence, ionomycin | normalized B-score (activity score, 25-100; higher = stronger inhibition) at 10 µM;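 active = ratio plate-corrected score three or more library SD toward inhibition, starting fluorescence score within five deviations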;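 note: score derived from kinetic fluorescence span divided by baseline fluorescence per well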
GRK2 CP1 – GRK2 aptamer-displacing inhibitors, retest, confirmation, biochemical, cherry pick 1, bead flow cytometry. shares compounds with GRK2 aptamer HTS. bead-bound GRK2, FAM-aptamer displacement. aptamer displacement, % at 10 µM. 4% of 2,000 active. AID 504451, 2011;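 active = aptamer displacement above 40%, near three times the noise of non-fluorescent compounds, on plates passing quality checks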;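 note: negative values mostly reflect intrinsic compound fluorescence rather than true enhancement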
Aptamer quench – fluorescent aptamer quenching in GRK2 counter-screen dose response. shares compounds with GRK2 aptamer HTS. Fluorescent RNA aptamer beads, flow cytometry; stronger effect = higher value. fluorescence change (kMESF span), kMESF (test concentration not listed). 110 tested, under 10 active;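 active = compounds whose bead fluorescence drops by more than 37 kMESF across the dose range, marking them as dye quenchers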
Aptamer quench SP – quenches fluorescent RNA aptamer, GRK2 hit artifact; shares compounds with GRK2 aptamer HTS; Carboxyfluorescein RNA aptamer on beads, flow cytometry quenching; stronger effect = lower value; fluorescence response (% of DMSO), % at 10 µM; 2,000 tested, under 10 active; AID 504580;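 active = compounds that quench the bead-bound fluorescent RNA probe, cutting fluorescence to under half of the solvent control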;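 note: counterscreen run without GRK2 so only probe quenching by compound is measured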
GRK2 CP2 – GRK2 aptamer-displacing inhibitors, hit retest, confirmation, biochemical, cherry pick 2, bead flow cytometry; inhibition of aptamer binding, % at 10 µM; bead-bound GRK2, FAM-aptamer displacement; 360 tested, under 10 active; AID 504782, 2011; shares compounds with GRK2 aptamer HTS;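 active = inhibition of aptamer binding above 40%, about triple the noise seen with nonglowing compounds, on plates passing quality control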;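 note: negative values mostly come from compounds that fluoresce themselves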
FAM quench CP2 – counter-screen for GRK2 binding hits: quenchers of fluorescent RNA aptamer; fluorescence response vs DMSO, % at 10 µM; AID 588494; 360 tested, under 10 active; carboxyfluorescein RNA aptamer beads, flow cytometry quenching; stronger effect = lower value; shares compounds with GRK2 aptamer HTS;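 active = response vs DMSO under 50%, meaning signal dropped by over half, treated as fluorescence quencher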;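 note: labelled aptamer on streptavidin beads without GRK2 as a quench counter-screen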
Numbers stand for hits; – = inactive; · = not tested or not shown.

SMILES	TLR9-MyD88 inh	TLR4-MyD88 BLA	NOD2-RIPK2 inh	ANO1 activ	GRK2 aptamer HTS	ANO1 block	GRK2 CP1	Aptamer quench SP	others
CCC(C)Oc1nc2ccccc2nc1NS(=O)(=O)c1ccccc1 (centres undefined)	–	–	–	–	82	–	–	–
CC(=O)N/N=C(\C)c1ccc2c(c1)OCCO2	–	–	–	–	72	–	–	–
O=C(NC1CCCC1)C(c1ccncc1)N(Cc1ccccc1)C(=O)Cc1cccs1 (centres undefined)	–	–	–	–	–	–	·	·
Cc1occc1C(=O)Nc1cccc(C(=O)NCc2ccccc2)c1	–	–	–	–	–	–	–	–
O=c1[nH]c(CN2CCN(c3ccccc3)CC2)nc2ccccc12	–	–	–	–	–	–	·	·	GRK2 CP2=–;FAM quench CP2=–
CCOC(=O)N1CCN(C(=O)CNS(=O)(=O)c2cccs2)CC1	–	–	–	–	–	–	·	·
O=C(NC1CCCC1)c1cccc(NC(=O)c2ccco2)c1	–	–	–	–	–	–	–	–
O=C(NCc1ccco1)c1cccc(NC(=O)c2ccccc2)c1	–	–	–	–	–	–	–	–
COc1ccc(CC(=O)NCc2ccc3c(c2)cc(C)n3C)cc1OC	–	–	–	–	–	–	–	–
CCCNC(=O)CN1C(=O)NC(CC)(c2ccc(F)cc2)C1=O (centres undefined)	–	·	–	–	–	–	·	·
C=C(C)C(=O)Nc1cccc(C2=NOC3(C2)C[C@@H](C(N)=O)N(C(=O)C(=C)C)C3)c1 (some centres undefined)	–	·	–	–	75	–	43	–	Aptamer quench=–
Cc1cc(C)cc(NC(=O)c2cccc(NC(=O)c3ccco3)c2)c1	–	·	–	–	–	–	–	–
O=C(NC1CC2CCCC(C1)N2C(=O)Nc1ccc(Cl)c(C(F)(F)F)c1)C1CC1 (centres undefined)	–	–	–	–	–	–	·	·
O=C(C=Cc1ccccc1)c1ccc([N+](=O)[O-])cc1	–	·	–	–	·	·	·	·
COc1ccccc1NC(=O)c1ccc(NC(=O)CSc2nc(N)cc(=O)[nH]2)cc1	–	·	–	–	–	·	·	·
CC(C(=O)NC1CCCc2ccccc21)N1CCN(c2ccc(F)cc2)CC1 (centres undefined)	–	–	–	–	–	–	·	·
NS(=O)(=O)c1ccc(CCNc2ccnc3cc(Cl)ccc23)cc1	–	·	–	–	–	–	·	·
COc1ccc(C(C)(O)c2nc(-c3ccccc3OC)cs2)cc1 (centres undefined)	·	·	–	·	·	·	·	·
CC(C)(C)c1ccc(C(=O)N2CCNCC2)cc1	–	–	–	–	65	–	–	–
NC(=O)COC(=O)CCCSc1nc2ccccc2s1	–	–	–	–	51	–	–	–
CC(C)CCN1C(=O)c2ccccc2C1c1nnnn1C(C)C (centres undefined)	·	·	–	·	·	·	·	·
CC(C(=O)O)n1c2ccccc2c2cnn(C)c(=O)c21 (centres undefined)	–	·	–	–	95	–	–	–
Cc1ccc(S(=O)(=O)N2CCOCC2)cc1NC(=O)COC(=O)c1ccc2c(c1)OCO2	–	–	–	–	100	–	–	–
COc1ccccc1C(=O)N1c2ccccc2Sc2ccccc21	–	–	–	–	–	–	·	·
CCCc1cc(-c2[nH]ncc2-c2ccc(C(=O)OCC)o2)c(O)cc1O	–	–	–	–	–	–	·	·
SMILES	TLR9-MyD88 inh	TLR4-MyD88 BLA	NOD2-RIPK2 inh	ANO1 activ	GRK2 aptamer HTS	ANO1 block	GRK2 CP1	Aptamer quench SP	others
COCC(=O)NCc1ccc2c(c1)cc(C)n2C	–	–	–	–	–	–	·	·
CC(C)CCNC(=O)c1ccc(-n2cnc3cccnc32)cc1	–	·	–	–	45	–	–	–
O=C(c1ccc2c(=O)n(CCc3ccccc3)c(=O)[nH]c2c1)N1CCN(c2ccccc2)CC1	–	·	–	–	88	–	–	–
O=C(NC1CC1)c1cc(=S)[nH]c2ccccc12	–	·	–	–	–	·	–	–
O=C(NCc1ccccc1)c1cccc(NC(=O)C2CCC2)c1	–	·	–	·	·	·	–	–
CCCCNC(=O)CSc1nc2c(sc(=S)n2-c2cc(Cl)ccc2OC)c(=O)[nH]1	–	·	–	–	–	–	·	·
O=C(NC1CCCC1)C(c1ccsc1)N(Cc1ccccc1)C(=O)Cc1cccs1 (centres undefined)	–	–	–	–	–	–	–	–
COc1ccc2c(c1)OC[C@H]1[C@H]2N2C(=O)c3ccccc3NC(=O)[C@@]2(C)[C@H]1c1ccccc1	–	·	–	–	–	·	·	·
O=C(O)CC(C(=O)O)N1C(=O)/C(=C/c2ccc(-c3nc4ccccc4s3)o2)SC1=S (centres undefined)	–	–	–	-7.75	44.0	–	–	–
O=C(O)Cn1nnc(-c2cccs2)n1	–	–	–	–	89	–	–	–

Assay outcomes (PubChem)
